Results from PubChem BioAssay AID602252 (Broad Institute, 2012).
The campaign covered roughly 300,000 compounds. About 2,700 (0.9%) were called active.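 The calls were made as follows: active = mean inhibition of at least 30% with at least half of replicates also reaching 30%; inconclusive = no clear call, values can overlap the other calls; inactive = the rest.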 The entries come from a sample that favours actives as a whole.

target: Golgi-associated PDZ and coiled-coil motif-containing protein (Homo sapiens) (UniProt Q9HD26); assay: untagged CAL PDZ binding inhibitors, primary screen, biochemical, fluorescence polarization, HTS (AID 602252); details: purified CAL PDZ, TMR-peptide fluorescence polarization, 1 h; at 24.9 µM; stronger effect = higher value;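 also: 0% = DMSO neutral control and 100% = excess unlabeled competitor peptide PRC23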

inhibition, inactive:
O=C(c1cc(COc2cccc(C(F)(F)F)c2)on1)N1CCSCC1 -4.68%
Cc1ccccc1NC(=O)NC1(C(=O)N2CCCC2)CCCCC1 -0.684%
Oc1ccc(/C=N/Nc2nc(-c3ccccc3F)nc3ccccc23)c(O)c1 4.73%
Cc1cc(-c2nnc(SCC(=O)Nc3ccc(S(N)(=O)=O)cc3)n2N)n[nH]1 2.84%
COC(=O)Cc1c(-c2[nH]c3ccccc3c2CC(=O)OC)[nH]c2ccccc12 -2.69%
COc1ccc(Nc2ncnc3sc(C)cc23)cc1 0.276%
CC(C)/C=N/NC(=O)c1cc(Br)ccc1O -1.22%
Cc1ccc(CNC(=O)Cn2cnc3c(NCc4ccccc4)ncnc32)o1 -0.092%
COc1cc(OC)c(C(=O)NNC(=O)c2ccc(NS(=O)(=O)c3cccs3)cc2)cc1OC -2.8%
Cc1[nH]n(-c2ccccc2)c(=O)c1N=Nc1ccccc1C(=O)N1CCCCC1 -3.5%
CC(C)[C@@H](C(=O)OCC(=O)c1ccc2c(c1)NC(=O)CO2)N1C(=O)c2ccccc2C1=O -3.95%
C(#CCN1CCOCC1)CCCN1CCOCC1 -3.29%
COc1ccc(N=Cc2c(O)[nH]c3ccccc23)cc1OC 0.564%
O=C(Nc1ccc(Cl)cc1)N1CCc2[nH]c3ccccc3c2C1 -12.5%
O=C(Nc1nnc(COc2ccccc2)s1)Nc1ccccc1F 1.97%
C=CCC[C@@H](Cc1ccc(F)cc1)C(=O)OC[C@@H](C)NC(=O)[C@H](CC=C)CC(=O)N(CCO)Cc1ccccc1 3.24%
O=C(CN1C(=O)NC2(CCCCCC2)C1=O)Nc1ccc([N+](=O)[O-])cc1 -4.3%
CC(C)C[C@H]1CN([C@@H](CC(C)C)CN2CCC[C@@H]2CN2C(=O)C(=O)NC[C@@H]2Cc2ccccc2)C(=O)C(=O)N1CCc1ccccc1 -2.72%
Cn1c(-c2ccccc2)c[n+]2c1CCCCC2 -4.71%
CCOc1ccc(NC(=O)C2CC(=O)N=C(N)S2)cc1 (configuration not stated) -0.069%
O=C(CSc1cccc[n+]1[O-])c1ccc(-c2ccccc2)cc1 0.814%
CCCCN1CC(CO)Oc2cccc(F)c2S1(=O)=O (configuration not stated) -3.69%
CC(C)c1nc2ccc(C(=O)O)cc2[nH]1 1.18%
O=C(c1cccc(S(=O)(=O)N2CCCCCC2)c1)N1CCN(Cc2ccccc2)CC1 -6.1%
CC(C)(C)Nc1c(N)c(=O)oc2ccccc12 3.5%
CC/C(=C(/c1ccccc1)c1ccc(OCC[N+](C)(C)C)cc1)c1ccccc1 5.44%
CSCCC(NC(=O)c1ccccc1)C(=O)N1CCCCCCC1 (configuration not stated) -1.09%
COc1ccc(Nc2ncnc3ccc(Br)cc23)c(OC)c1 -10.3%
Cc1cccc(CC2(O)C(=O)Nc3ccccc32)n1 (configuration not stated) 3.12%
O=C(Nc1ccc(S(=O)(=O)N2CCOCC2)cc1)C1CCN(S(=O)(=O)c2ccc(Cl)cc2)CC1 -10.9%
O=C(C[C@H]1C[C@H](C(=O)N2CCOCC2)[C@@]2(CCC3CCCC3)c3[nH]c4ccc(Cl)cc4c3CCN2C1=O)NCc1ccco1 4.95%
O=C1c2oc3ccc(Br)cc3c(=O)c2C(c2cccc(F)c2)N1CCO (configuration not stated) 3.36%
COc1ccc2c(c1)C(=O)CC(c1ccccc1)O2 (configuration not stated) 16.3%
CCOC(=O)c1sc2nc(C)[nH]c(=O)c2c1C -5.61%
COc1cc(OC)cc(-c2c(C#Cc3ccsc3)c3cc(-c4ccc(OC)cc4F)ccc3n2C)c1 2.79%
CC(=O)Nc1ccc(S(=O)(=O)NCCC(=O)N2CCN(c3ccccc3Cl)CC2)cc1 -2.76%
Cc1sc2ncnc(N3CCC(C(=O)Nc4ccc(F)cc4Cl)CC3)c2c1C -2.24%
COc1cc(NC(=O)c2[nH]cnc2C(N)=O)cc(C(=O)Nc2cccc(C(F)(F)F)c2)c1 -1.42%
C=CC[C@H](CC(=O)N(CCO)Cc1ccccc1)C(=O)N[C@@H](COC(=O)[C@@H](CC=C)Cc1ccc(F)cc1)Cc1ccccc1 -5.7%
COc1ccccc1NC(=O)COC(=O)CNC(=O)C1CCCCC1 -1.86%
CCOc1ccc(C(=O)NCC(=O)N2CCCCCCC2)cc1OCC 2.87%
CC12CCCCC1=CC(=O)CC2 (configuration not stated) 28.3%
O=C(O)c1ccc(/C=N/NC(=S)NCc2ccccc2)cc1 -1.3%
O=C(Cn1cnc2c(OCc3ccccc3)ncnc21)NCc1nc2ccccc2[nH]1 9.79%
COc1cccc(/C=C2/SC(=S)N(CC(=O)NC3C=CS(=O)(=O)C3)C2=O)c1 (configuration not stated) -6.25%
CN(C(=O)C1CCOC1)c1nnc(-c2cccnc2)s1 (configuration not stated) 5.89%
O=C(NN=Cc1ccccc1O)NN=Cc1ccccc1O -7.2%
COc1ccc(CNCCCn2cnc3c(OCc4ccccc4)ncnc32)cc1 -2.18%
O=C(O)c1ccc([N+](=O)[O-])cc1Sc1ccsc1 -2.87%
COc1ccc(Cn2cc(CN3CCS(=O)(=O)N(Cc4ccc(-c5cccc(Cl)c5)cc4)C(C)C3=O)nn2)cc1 (configuration not stated) -4.3%
O=C(Nc1ccc(NC(=O)c2ccccc2F)cc1)c1ccccc1F 4.51%
CCNC(=S)Nc1ccc(OC(F)(F)F)cc1 -0.766%
O=C1CC2(CCCC2)C(=O)N1CN1CCN(S(=O)(=O)c2ccc(F)cc2F)CC1 -4.29%
CC(C)OC(=O)c1ccc(NCc2cc(O)ccc2O)cc1Cl 0.191%
O=C(Cn1cnc2c(cnn2-c2ccccc2)c1=O)NCc1ccccc1 2.18%
COc1cc2c(cc1OC)C(Cc1cc(OC)c(OC)cc1[N+](=O)[O-])=NCC2 -3.58%
CCOC(=O)CNC(=O)/C=C/c1c(Cl)cccc1Cl -4.11%
Cc1ccc(S(=O)(=O)NCCC(=O)Nc2ccc(C)c(Cl)c2)cc1C -1.6%
O=C1NC(c2ccccc2)Cc2ccncc21 (configuration not stated) 0.221%
COc1ccc2oc(N)nc2c1 -0.189%
O=C(COC(=O)C12CC3CC(CC(O)(C3)C1)C2)NC12CC3CC(CC(C3)C1)C2 -5.51%
C=CC[C@@H](Cc1ccc(F)cc1)C(=O)OC[C@H]1CCCN1C(=O)[C@H](CC=C)CC(=O)N(CCO)Cc1ccccc1 -2.32%
Cc1ccc(S(=O)(=O)N2CCN(C(=O)Cn3c(=O)cnc4ccccc43)CC2)c(C)c1 -10.5%
COc1ccccc1CNC(=O)c1ccc(Cl)c(S(=O)(=O)N2CCCC2)c1 -2.41%
COc1ccc(CC(=O)NC(C)c2ccc(Cl)c(Cl)c2)cc1S(=O)(=O)N1CCOCC1 (configuration not stated) -1.91%
Cc1ccccc1-n1nnc2c(=O)oc3ccccc3c21 0.078%
COc1cccc(NC(=O)c2ccccc2SC)c1 0.222%
S=C(c1ccccc1)N1CCCC1 -2.69%
Cc1cccc(OCc2nnc(SCc3nc4cc(C(F)(F)F)ccc4c(=O)[nH]3)o2)c1 1.6%
CCN(CC)S(=O)(=O)c1ccc(N2CCOCC2)c(NC(=O)C(C)Oc2ccc(F)cc2)c1 (configuration not stated) -9.92%
Cc1ccc(C(=O)Nc2ccc3c(c2)OCCO3)cc1S(=O)(=O)N1CCOCC1 -4.3%

inhibition, active:
CC1=NN(c2ccc(Cl)c(C(=O)O)c2)C(=O)/C1=C/c1ccc(-c2ccccc2[N+](=O)[O-])o1 64%
CNN/C(N=Cc1ccc([N+](=O)[O-])s1)=N\S(=O)(=O)c1cc(C)c(Cl)cc1SCc1ccccc1 66.8%
CN1c2ccc(C=O)c3c(C=O)ccc(c23)N(C)C1(C)C 67%
COc1ccc(CCNc2nc(-c3cccc(NC(C)=O)c3)cs2)cc1OC 57.3%
Cc1oc2nc(SCC(=O)Nc3ccc(S(N)(=O)=O)cc3)nc(NC(=O)c3ccccc3)c2c1C 30.6%
CS(=O)(=O)N(CC(=O)Nc1ccc(Cl)c(Cl)c1)C1CCCCC1 51.4%
COc1ccc(S(=O)(=O)Nc2ccc(O)c(Sc3nc4ccccc4s3)c2)cc1 40.1%
COc1ccccc1NC(=O)Nc1nnc(Cc2ccc(F)cc2)s1 54%
Cc1cnc(NC(=O)c2ccccn2)s1 54.3%
O=[N+]([O-])c1cc(S(=O)(=O)NCCc2ccccn2)ccc1Cl 40.3%
CCOc1ccc(N/C(N)=N/c2nc(C)c(C)c(=O)[nH]2)cc1 42%
Cc1cc(CNC(=O)C2CCC(=O)N(CCc3ccc(Cl)cc3)C2)no1 (configuration not stated) 45.2%
CCc1ccccc1NC(=O)c1ccc2c(c1)CCN2S(C)(=O)=O 40%
COc1ccccc1CC(NC(C)=O)C(=O)NC1CCN(C(=O)Nc2ccccc2Cl)CC1 (configuration not stated) 78.3%
Cc1ccc(C(=O)NCC(c2cccs2)N(C)C)cc1S(=O)(=O)N1CCOCC1 (configuration not stated) 47.1%
Cc1nc2c(c(C)nn2-c2ccccc2)c(C)c1C 45.7%
